The record followed here is PubChem BioAssay AID504332 (National Center for Advancing Translational Sciences (NCATS), 2011).

Screen size: about 350,000 compounds; about 31,000 (8.9%) were called active. Inconclusive results (about 15%) are left out. The sample as a whole holds a higher share of actives than the screen did. Values without a mark were called inactive. The call rests on the fitted dose curve; in most records, active means well fitted inhibition curve with a large enough effect; inconclusive means small, poorly fitted or top-dose-only effect; inactive means no such curve, though single readings can be large or run the other way.
On the % scale 0 is the no-effect control and ±100 the full control effect; potency means the concentration at half of the fitted maximal effect.

Histone-lysine N-methyltransferase EHMT2 (Homo sapiens), sequence (Q96KQ7 913-1193 limits assumed): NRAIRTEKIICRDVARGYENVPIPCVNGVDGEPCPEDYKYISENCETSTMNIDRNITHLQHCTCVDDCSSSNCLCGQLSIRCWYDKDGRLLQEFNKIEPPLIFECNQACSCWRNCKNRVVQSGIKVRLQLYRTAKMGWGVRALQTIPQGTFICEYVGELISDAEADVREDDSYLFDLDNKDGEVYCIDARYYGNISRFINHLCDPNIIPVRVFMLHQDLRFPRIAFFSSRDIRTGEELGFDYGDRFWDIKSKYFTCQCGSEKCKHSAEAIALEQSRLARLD

The assay has as its target Histone-lysine N-methyltransferase EHMT2 (Homo sapiens) (UniProt Q96KQ7). Kind of assay: qHTS Assay for Inhibitors of Histone Lysine Methyltransferase G9a. Further: nearly all actives have a fitted effect of over 75% in size. To be noted: G9a H3K9 monomethylation, AlphaScreen, 2 h; series mostly up to 59 µM; activity, negative = inhibition: at the top concentration. In a few lines: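 Quantitative HTS format: methyltransferase activity on a biotin-tagged H3K9 peptide is measured by AlphaScreen, using a rabbit anti-monomethyl-H3K9 antibody with streptavidin donor and anti-IgG acceptor beads. Final levels are 20 nM enzyme, 500 nM peptide, 20 uM SAM; 2 h RT.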
As to `CC(C)(C)C(=O)c1cnc(Nc2ccccc2)s1`, the “activity, negative = inhibition” value was -11.7%. Same read-out and setting: the value for `CCc1ccc(NC(=O)c2cc(S(=O)(=O)NC3CCCCCC3)ccc2F)cc1` was 13.9%. The same measure, in the same setting: next, `COc1ccccc1CNC(=O)C(=O)NCC(c1cccs1)S(=O)(=O)c1cccs1` (stereo not drawn): 11.3%.

As to `Oc1ccc(-c2[nH]ncc2-c2nc3ccccc3s2)c(O)c1`, the “activity, negative = inhibition” value is -10.1% [at 102 µM]. The same measure, in the same setting: next, `Cc1cccc(N2C(=O)SC(N(CC(=O)O)c3cccc(C)c3)C2=O)c1` (stereo not drawn): -87.4% [at 102 µM]. `O=C(COc1cccc2c1CCNC2=O)NC1CCCCC1`: the activity, negative = inhibition was 8.64% [at 0.501 µM].

For `Cc1ccccc1CNC(=O)C(=O)NCC(c1cccs1)S(=O)(=O)c1cccs1` (stereo not drawn), the “activity, negative = inhibition” value is 4.09%. The same measure, in the same setting: the value for `CCOc1cc(-c2noc(CCCC(=O)NC3CCCCC3)n2)ccc1OC` was 28.6% [at 102 µM].

For the compound `COCCN1C(=O)C(=O)/C(=C(/O)c2ccc(S(=O)(=O)N3CCOCC3)cc2)C1c1ccc(O)c(OC)c1` (stereo not drawn), the “activity, negative = inhibition” value is -19.1% [at 102 µM]. With `Cc1ccc2sc(NNC(=O)c3ccc4c(c3)OCCO4)nc2c1C`, the Potency is 10 µM (active). Turning to `Cc1c(CC(=O)N2CCN(C(=O)C3COc4ccccc4O3)CC2)c(=O)oc2c(O)c(O)ccc12` (stereo not drawn), the Potency was 12.6 µM (active). In the case of `CCc1cccc(NC(=O)CCCN2C(=O)C(c3ccccc3)Oc3cccnc32)c1` (stereo not drawn), the activity, negative = inhibition is 26% [at 0.0925 µM]. Same read-out and setting: next, `COc1ccc(NC(=O)CSc2nc(SC)ns2)c(OC)c1`: -2.51% [at 102 µM].

As to `Cn1c(C(=O)Nc2cccc(C(F)(F)F)c2)cc2c(=O)n3ccccc3nc21`, the “activity, negative = inhibition” value is -32.2%. With `COc1ccc(C(=O)NC(=S)NC2CCCCC2)cc1`, the Potency was 39.8 µM (active). Turning to `CCC1(CC)Cc2ccccc2-c2nc(CCl)[nH]c(=O)c21`, the “activity, negative = inhibition” value is -21.1% [at 102 µM]. With `Cc1cc(C)cc(NS(=O)(=O)c2ccc(-c3cc(C)no3)s2)c1`, the “activity, negative = inhibition” value is -5.96%.

Regarding `CCOC(=O)c1c(C)[nH]c(C)c1S(=O)(=O)NCC(=O)NCc1cccc(C)c1`, the “activity, negative = inhibition” value was 7.2%. On to `Cc1ccn(CCC(=O)N2c3ccccc3CC2C)n1` (stereo not drawn), for which the “activity, negative = inhibition” value is 7.81% [at 102 µM]. The same measure, in the same setting: next, `CCOC(=O)c1c(SCC(=O)Nc2cccc(C)c2C)nc(=O)[nH]c1C`: 4.2%.

Regarding `CCN(Cc1ccccc1)Cc1c(O)ccc2c(=O)c(-c3ccc(Cl)cc3Cl)coc12`, the “activity, negative = inhibition” value was -2.39%. Consider `Cc1ccc(-n2c3nc(=O)[nH]c(=O)c-3cc3c(Cl)cccc32)cc1`, for which the “activity, negative = inhibition” value was 0.296%. The same measure, in the same setting: next, `O=C(Nc1cc(-c2ccccc2)nn1-c1ccccc1F)c1ccc([N+](=O)[O-])cc1`: -22.8% [at 12.7 µM].

For the compound `COc1ccccc1C(=O)NCCC(=O)N(C)Cc1cccnc1`, the “activity, negative = inhibition” value is 9.72%. For the compound `CC1CCc2[nH]c3ccc(C(=O)N(C)CC(=O)Nc4cccc(F)c4)cc3c2C1` (stereo not drawn), the Potency is 44.7 µM (active). Regarding `CCN1CCN(Cc2c(O)ccc3oc(C)c(C(=O)Nc4ccc(C)cc4C)c23)CC1`, the “activity, negative = inhibition” value is -23.5%.

Regarding `CN(CC(=O)Nc1ccc(F)c(F)c1F)C(=O)Cn1cnc2c1c(=O)n(C)c(=O)n2C`, the activity, negative = inhibition was 25.9% [at 12.7 µM]. With `Cc1cc2ccccc2n2c(SCC(=O)N3CCN(C(=O)c4ccco4)CC3)nnc12`, the “activity, negative = inhibition” value is -25.7% [at 102 µM]. As for `O=C(COc1ccc(Cl)cc1)Nc1ccccc1OCc1cc(=O)n2ccccc2n1`, the “activity, negative = inhibition” value was 7.45%.

`COc1cccc(NC(=O)C(Sc2nc3ccccc3c(=O)n2CC(C)C)c2ccccc2)c1` (stereo not drawn): the Potency is 79.4 µM (active). Regarding `CC1CCCCC1NC(=O)CCS(=O)(=O)c1ccc2c(c1)NC(=O)CO2` (stereo not drawn), the activity, negative = inhibition is -7.89% [at 102 µM]. Regarding `O=C(NNS(=O)(=O)c1ccc(F)cc1)c1cnccn1`, the Potency was 10 µM (active). For `Oc1ccc(N=Cc2c(O)ccc3ccccc23)cc1`, the Potency was 1 µM (active).

`O=C(O)[C@@H](S)[C@H](S)C(=O)O`: the Potency is 6.31 µM (active). Take `O=C(N/N=C\c1cc2c(cc1Cl)OCO2)c1ccc(Br)s1`: the “activity, negative = inhibition” value is -6.61% [at 102 µM]. Take `COc1ccccc1OCCNC(=O)C(CCSC)NC(=O)COc1ccccc1` (stereo not drawn): the activity, negative = inhibition was 9.08% [at 12.7 µM].

Regarding `COc1ccc(S(=O)(=O)NCCc2c[nH]c3ccccc23)cc1OC`, the “activity, negative = inhibition” value is -7.41% [at 102 µM]. Still for that read-out and setting: next, `CSCCC(NC(=O)c1ccccc1)C(=O)N1CCCCCCC1` (stereo not drawn): 35.6% [at 12.7 µM]; `CC(C)(C)c1ccc(OC2=CS(=O)(=O)c3ccccc32)cc1`: -27.5% [at 102 µM]; `COCCCNC(=S)NC(=O)c1ccc([N+](=O)[O-])cc1`: -14.4%. Turning to `N#Cc1ccc(N2Cc3ccccc3/C2=N/C(=O)Nc2ccc(Cl)cc2)cc1`, the “activity, negative = inhibition” value is 3.53%. On to `CSc1ccccc1N1CCN(CCCCCC(=O)NC2CCCc3ccccc32)CC1` (stereo not drawn), for which the Potency is 21.2 µM (active). For the compound `COc1cccc(CNC(=O)C(=O)NCC(c2cccs2)S(=O)(=O)c2ccccc2)c1` (stereo not drawn), the “activity, negative = inhibition” value was 9.87%. On to `O=C(Nc1ccc2c(c1)OCO2)C1CC(c2c(F)cccc2Cl)=NO1` (stereo not drawn), for which the Potency is 44.7 µM (active). For `Cc1cc(NC(=O)C2CCC(CNS(=O)(=O)c3ccc(Br)s3)CC2)ccc1Br` (stereo not drawn), the “activity, negative = inhibition” value is -2.51%. The same measure, in the same setting: next, `Cc1ccc(OCC(O)CN2CCN(CC(O)COc3ccc(C)cc3Cl)CC2)c(Cl)c1` (stereo not drawn): 23.1% [at 102 µM]; `CC(CC(=O)N1CCN(c2ccccc2)CC1)S(=O)(=O)c1ccc2c(c1)NC(=O)CS2` (stereo not drawn): -15.8% [at 102 µM]. On the same count and under the same terms, next, `CCn1cc(C(=O)N2CCN(c3cc(Cl)ccc3C)CC2)c(=O)c2cc(S(=O)(=O)N3CCCC3)ccc21`: -29.3%.
